Entries with a potency or affinity are not part of this list. A number with no mark means an inactive call. Calls of active or inactive are those of the source.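 The calls were made as follows: active = ATP signal reduced by compound, with fitted active dose under ten times the top valid tested dose; inactive = the rest, compounds that increase ATP levels included.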

The nature of this experiment: cellular ATP toxicity in rat beta cells – cell-based, CellTiter-Glo luminescence, INS-1E, dry powder, cytotoxicity control for beta-cell cytokine protection project, dose response (AID 488864). The following applies: INS-1E rat beta cells, 48 h, no cytokines; series mostly up to 26 µM; activity change, negative = ATP decrease: at the top concentration.
In the case of `C[C@@H]1CN([C@@H](C)CO)C(=O)c2cccc(NC(=O)Nc3cccc4ccccc34)c2O[C@H]1CN(C)S(=O)(=O)c1cccs1`, the “activity change, negative = ATP decrease” value was 8.1%.

`C[C@@H]1CN([C@@H](C)CO)C(=O)c2cccc(NC(=O)Nc3cccc4ccccc34)c2O[C@H]1CN(C)C(=O)NC1CCCCC1`: the “activity change, negative = ATP decrease” value is -14.9%. As for `C[C@@H]1CN([C@@H](C)CO)C(=O)c2cccc(NC(=O)Nc3cccc4ccccc34)c2O[C@H]1CN(C)S(=O)(=O)c1ccc2c(c1)OCCCO2`, the “activity change, negative = ATP decrease” value was 7.84%. Still for that read-out and setting: the figure for `C[C@@H]1CN([C@@H](C)CO)C(=O)c2cccc(NC(=O)Nc3cccc4ccccc34)c2O[C@H]1CN(C)C(=O)Nc1ccc2c(c1)OCO2` is -3.25%.

For the compound `COc1ccc(NC(=O)Nc2cccc3c2O[C@@H](CN(C)S(=O)(=O)c2ccc(OC)cc2)[C@H](C)CN([C@@H](C)CO)C3=O)cc1`, the “activity change, negative = ATP decrease” value is 4.11%.

As to `COc1ccc(S(=O)(=O)N(C)C[C@@H]2Oc3c(NC(=O)NC4CCCCC4)cccc3C(=O)N([C@@H](C)CO)C[C@H]2C)cc1`, the “activity change, negative = ATP decrease” value is 6.92%. For the compound `C[C@@H]1CN([C@@H](C)CO)C(=O)c2cccc(NC(=O)Nc3cccc4ccccc34)c2O[C@H]1CN(C)S(=O)(=O)c1ccc2c(c1)OCCO2`, the call was inactive. Consider `COc1ccccc1S(=O)(=O)N(C)C[C@@H]1Oc2c(NC(=O)Nc3cccc4ccccc34)cccc2C(=O)N([C@@H](C)CO)C[C@H]1C`, for which the “activity change, negative = ATP decrease” value was 10%. With `COc1ccc(S(=O)(=O)N(C)C[C@@H]2Oc3c(NC(=O)c4cnccn4)cccc3C(=O)N([C@@H](C)CO)C[C@H]2C)cc1`, the “activity change, negative = ATP decrease” value is -2.23%.

Turning to `Cc1ccc(S(=O)(=O)N(C)C[C@@H]2Oc3c(NC(=O)Nc4ccc(F)cc4)cccc3C(=O)N([C@H](C)CO)C[C@H]2C)cc1`, the “activity change, negative = ATP decrease” value was 5.77%.

Turning to `C[C@@H]1CN([C@@H](C)CO)C(=O)c2cccc(NC(=O)Nc3cccc4ccccc34)c2O[C@H]1CN(C)S(=O)(=O)c1ccc2c(c1)OCO2`, the “activity change, negative = ATP decrease” value was -1.3%. In the case of `C[C@@H]1CN([C@@H](C)CO)C(=O)c2cccc(NC(=O)Nc3cccc4ccccc34)c2O[C@H]1CN(C)C(=O)Nc1ccccc1`, the “activity change, negative = ATP decrease” value was -6.04% [at 23.5 µM]. On the same count and under the same terms, under `COc1ccc(S(=O)(=O)N(C)C[C@@H]2Oc3c(NC(=O)Nc4ccccc4)cccc3C(=O)N([C@H](C)CO)C[C@H]2C)cc1` stands 1.41%; under `COc1ccc(S(=O)(=O)N(C)C[C@@H]2Oc3c(NC(=O)Nc4ccccc4)cccc3C(=O)N([C@@H](C)CO)C[C@H]2C)cc1`, 2.87%.

With `COc1ccc(S(=O)(=O)N(C)C[C@@H]2Oc3c(NC(=O)Nc4ccc(F)cc4)cccc3C(=O)N([C@H](C)CO)C[C@H]2C)cc1`, the “activity change, negative = ATP decrease” value is 1.45%. Same read-out and setting: the figure for `COc1ccc(S(=O)(=O)N(C)C[C@@H]2Oc3c(NC(=O)C4CCOCC4)cccc3C(=O)N([C@@H](C)CO)C[C@H]2C)cc1` is -5.52% [at 23.5 µM]; for `COc1ccc(S(=O)(=O)N(C)C[C@H]2Oc3c(NC(=O)Nc4cccc5ccccc45)cccc3C(=O)N([C@@H](C)CO)C[C@@H]2C)cc1` it is 9.1%. Regarding `COc1ccc(S(=O)(=O)N(C)C[C@@H]2Oc3c(NC(=O)Nc4cccc5ccccc45)cccc3C(=O)N([C@@H](C)CO)C[C@H]2C)cc1`, the “activity change, negative = ATP decrease” value was 11.3%.

For the origin of these results see PubChem BioAssay AID488864 (Broad Institute, 2010).
